Experimental data reported in PubChem BioAssay AID652017 (The Scripps Research Institute Molecular Screening Center, 2013).
Among all 370,000 compounds or so, about 3,800 (1%) were called active. The entries come from a sample that favours actives as a whole. Values without a mark were called inactive. Cut-off read from the data, not from the text of the source: active = activation above about 7.8%; inactive = the rest.

Experiment: SMARCA2 (BRM) function activators, primary screen, cell-based, luminescence, high throughput (AID 652017);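 note: 0% = vehicle wells and 100% = reference activator wells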
Details: MG213 cells, MMTV-luciferase reporter, dexamethasone, overnight; at 9.1 µM; stronger effect = higher value

SMILES | activation
O=C(NCCc1c[nH]c2ccccc12)OCc1cn(-c2c(F)cccc2F)nn1 | -1.59%
COc1ccc(C2C(C(C)=O)=C(O)C(=O)N2c2nccs2)cc1 (stereo not drawn) | 1.1%
Cc1ccnc(NC(=O)C2CCN(S(=O)(=O)c3c(C)c(C)cc(C)c3C)CC2)c1 | 9.5% (active)
COc1cccc(C(=O)Nc2cc3c(cc2Br)OCCCO3)c1 | 11% (active)
COc1ccc(/C(N)=N/OC(=O)Oc2ccccc2)cc1 | 8.42% (active)
COc1cccc(C(=O)Nc2nnc(S(=O)(=O)N3CCOCC3)s2)c1 | -2.26%
Cc1ccc(S(=O)(=O)NC(C)C(=O)NCc2ccc(Cl)cc2)cc1 (stereo not drawn) | 8.48% (active)
NC(=O)Cc1ccc2sc(-c3ccccc3)nc2c1 | 2.7%
COc1ccc(S(=O)(=O)N(CC(=O)N/N=C/c2ccc(C(=O)O)cc2)Cc2ccccc2)cc1OC | 0.18%
COc1ccc(C)cc1NC(=O)c1cc(-c2ccccc2)nc2c1cnn2C(C)C | -4.75%
CCCOc1ccc(Oc2c(Cl)cnn(Cc3cccc4ccccc34)c2=O)cc1 | -0.93%
Cn1nc(C(F)(F)F)c2cc(NC(=O)OCC(C)(C)C)sc21 | 7.24%
COc1ccc(-n2c(SCC(=O)NC3CCCC3)nnc2-c2ccncc2)cc1 | -4.56%
O=C(Cc1ccc([N+](=O)[O-])cc1)NCCc1ccc2c(c1)OCO2 | 4.55%
CCOc1ccc(-n2c(SCC(=O)Nc3cc(C)c(NC(=O)c4ccccc4)cc3OC)nnc2-c2cccs2)cc1 | -4.31%
O=S1(=O)C[C@@H](N2CCN(CCO)CC2)[C@H](COCc2ccccc2)N1 | -4.94%
Cc1cc(C)cc(-c2nnc(SCC(=O)NC3CC3)o2)c1 | 2.96%
COCC(=O)N[C@@H]1C[C@@H]2O[C@@H](CO)CC[C@@H]2O[C@@H]1CCc1ccc(-c2ccccc2)cc1 | 0.63%
CC(C)(C)n1nc(C2CC2)c(Br)c1NC(=O)c1ccccc1F | -3.81%
CCCCCCN1CCS(=O)(=O)N(Cc2ccc(C(F)(F)F)cc2)C(C(=O)OC)C1 (stereo not drawn) | -1.27%

SMILES | activation
CC(=O)OCCN1CCCC12CCC(c1ccccc1)CC2 (stereo not drawn) | -0.56%
CCOC(=O)C1=C(c2ccccc2)NC(=O)NC1c1cc(OC)c(OC)cc1OC (stereo not drawn) | -1.63%
COc1ccc(COCC(O)CN2CCC(C(N)=O)CC2)cc1 (stereo not drawn) | -2.59%
Nn1c(SCC(=O)Nc2ccc(S(N)(=O)=O)cc2)nnc1-c1n[nH]c2c1CCC2 | 0.23%
CCOC(=O)c1nnn(CC(=O)Nc2cccc(F)c2)c1C(=O)OCC | -2.09%
C=CCN1C(=O)[C@H](CC(=O)NCCCN2CCCC2=O)[C@@]2(C(=O)OCC)CCCC=C12 | -0.89%
CCc1ccc[n+](-c2nc([O-])sc2C=O)c1 | 8% (active)
COCC(=O)Nc1c(I)c(C(=O)NCC(O)CO)c(I)c(C(=O)N(C)CC(O)CO)c1I (stereo not drawn) | -1.43%
C=CCN1[C@@H](Cc2ccccc2)COc2cccc(N3CCSCC3)c2S1(=O)=O | -1.33%
COc1ccc(-c2ccc3nnc(SCC(=O)Nc4ccc(NC(C)=O)cc4)n3n2)cc1 | -0.74%
Cc1ccc(Nc2ccccc2N)cc1 | 0.3%
COC(=O)[C@]12C[C@H](CC(=O)N3CCOCC3)C(=O)N(Cc3ccc(Cl)cc3Cl)C1=C[C@H](COCc1ccccc1)O[C@@H]2C | -3.76%
Nc1ccc2c(c1)C(=Cc1cccnc1)c1ccccc1-2 | 0.27%
COC(=O)[C@]12C[C@H](CC(=O)NCc3ccccc3)C(=O)N(Cc3ccccc3)C1=C[C@H](COCc1ccccc1)O[C@@H]2C | 2.84%
CCCc1cc(=O)oc2c(C)c(OC(C)C(=O)NCC(O)c3ccccc3)ccc12 (stereo not drawn) | -0.91%
COc1ccccc1CCNC(=O)C1CCN(c2nc(C)cc(C)n2)CC1 | -2.87%
Cc1ccc(SCC(=O)NC(=O)NCc2ccco2)c(C)c1 | -0.59%
CC(=O)N1CCCN(C2=Nc3ccccc3Sc3ccccc32)CC1 | -0.9%
Cc1ccc(C(=O)Nc2nc3ccc(Cl)cc3s2)o1 | 12.3% (active)
COc1ccc(N2CCN(CCNS(=O)(=O)c3ccc([N+](=O)[O-])cc3)CC2)cc1 | -3.04%

SMILES | activation
CCOC(=O)[C@]12CCCC=C1N(Cc1ccc(OC)cc1)C(=O)[C@@H]2CC(=O)N1CCOCC1 | 1.91%
Clc1ccc(-n2c(SC/C=C/c3ccccc3)nnc2-c2ccco2)cc1 | -3.27%
COC(=O)c1ccc(/C=N/N2C(C)CCCC2C)cc1 (stereo not drawn) | -1.42%
CC(=O)Nc1ccc(S(=O)(=O)N2CCN(c3ccc([N+](=O)[O-])c(NCCN4CCOCC4)c3)CC2)cc1 | -2.48%
O=[N+]([O-])c1ccc2c(c1)Nc1nc3ccccc3nc1N2 | 15.2% (active)
O=C(OC12CC3CC(CC(C3)C1)C2)c1ccc(NCc2cc(O)ccc2O)cc1 | -10.6%
CCN(CC)C(=O)c1sc2nc(-c3ccccc3)ccc2c1N | 9.84% (active)
Cc1cccc(CSc2ccc(-c3cccs3)nn2)c1 | 9.78% (active)
COc1ccc(Sc2ccc(NC(=O)c3cccc(Cl)c3)cc2C#N)cc1 | -0.62%
CC(=O)n1cc([C@H]2C=C(C(=O)N3CCOCC3)O[C@@H](OCc3ccc(CO)cc3)C2)c2ccccc21 | -0.72%
Cn1c(-c2ccc(F)cc2)cc2onc(-c3ccccc3Cl)c2c1=O | 9.9% (active)
Cc1cc(O)ccc1NC1=CC(=O)CC(C)(C)C1 | -2.49%
Nc1nc(SCCOc2ccccc2)n[nH]1 | -0.38%
Cc1ccc(Nc2nc(Cl)c(C=O)s2)cc1 | 8.44% (active)
CCCCc1ccc(NC(=S)N2CCCC(CO)C2)cc1 (stereo not drawn) | 15% (active)
Cc1ccc(-n2c(SCC(=O)Nc3cccc4ccccc34)nnc2-c2ccco2)cc1 | -1.08%
CCC1CO/C(=C(\C(=C(Cl)Cl)N2CCOCC2)[N+](=O)[O-])N1 (stereo not drawn) | -2.15%
COC(=O)C1CN(CC(C)C)CCS(=O)(=O)N1Cc1ccc(C)cc1 (stereo not drawn) | -1.21%
